Assay [1] has as its system CRL-7250. The assay can be described thus: Cytotoxic Profiling of Annotated Libraries Using Quantitative High-Throughput Screening (AID 1296008). Further: nearly all actives have a fitted effect of over 60% in size. Further: potency means the concentration at half of the fitted maximal effect. As to conditions: Five cell lines viability, CellTiter-Glo ATP luminescence, 48-72 h; max response: stronger effect = lower value. In a few lines: (§1)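 Compounds were pin-transferred onto cells and incubated 48 or 72 hr at 37 degree Celsius, 95% humidity. CellTiter-Glo was added, plates sat 10 min at room temperature, then ATP-coupled luminescence was imaged as the viability read-out.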
(In ATP-based viability assays light output follows the ATP content of the culture.)

In assay [2] the test system is HEK293. The assay is described as above. As to conditions: Five cell lines viability, CellTiter-Glo ATP luminescence, 48-72 h; max response: stronger effect = lower value. In a few lines: as §1
In assay [3] the test system is HaCat. The description is as above. The settings on record: Five cell lines viability, CellTiter-Glo ATP luminescence, 48-72 h; max response: stronger effect = lower value. In outline: as §1
For assay [4], the system named is KB-3-1. The description is as above. The settings on record: Five cell lines viability, CellTiter-Glo ATP luminescence, 48-72 h; max response: stronger effect = lower value. In outline:
as §1

For assay [5], the system named is NIH3T3. Described as above. As to conditions: Five cell lines viability, CellTiter-Glo ATP luminescence, 48-72 h; max response: stronger effect = lower value. In outline: as §1
Assay [6] has as its system MCC-13. In words: qHTS assay to identify novel small-molecules to repurpose for Merkel cell carcinoma treatment (AID 1296009). Further: nearly all actives have a fitted effect of over 60% in size. Further: potency means the concentration at half of the fitted maximal effect. The settings on record: MCC and control cell lines, CellTiter-Glo viability, 72 h; series mostly up to 46 µM. In a few lines: (§2)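 Viability readout: ATP luminescence (CellTiter-Glo) after 72 hr drug exposure at 37 degree celsius. Dose-response format was 8 points for NPC and 11 points for MIPE; data normalized to in-plate controls.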
On the technique in general: qHTS replaces the single test concentration by a dilution series.

Assay [7] relates to MCC-26. The description is as above. The settings on record: MCC and control cell lines, CellTiter-Glo viability, 72 h; series mostly up to 46 µM. In outline:
as §2

For assay [8], the system named is MKL-1. Described as above. The settings on record: MCC and control cell lines, CellTiter-Glo viability, 72 h; series mostly up to 46 µM. In outline:
as §2

In assay [9] the test system is MKL-2. The assay is described as above. The settings on record: MCC and control cell lines, CellTiter-Glo viability, 72 h; series mostly up to 46 µM. In outline:
as §2

For assay [10], the system named is NIH3T3. Described as above. As to conditions: MCC and control cell lines, CellTiter-Glo viability, 72 h; at 44.8 µM (top of the series) unless noted. In outline: as §2
In assay [11] the test system is UISO. The description is as above. As to conditions: MCC and control cell lines, CellTiter-Glo viability, 72 h; series mostly up to 46 µM. In a few lines:
as §2

In assay [12] the test system is WaGa. The description is as above. As to conditions: MCC and control cell lines, CellTiter-Glo viability, 72 h; series mostly up to 46 µM. In a few lines:
as §2

The subject of assay [13] is C33A. The assay can be described thus: Primary qHTS to identify gynecologic anti-cancer compounds using libraries of approved drugs and bioactive compounds (AID 1345084). Further: nearly all actives have a fitted effect of over 55% in size. The settings on record: Gynecologic cancer cell panel viability, ATPlite luminescence, 48 h; series mostly up to 57.5 µM. In outline:
(§3)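 Cell viability after 48 h drug treatment, ATPlite luminescence readout; five doses.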

Assay [14] concerns CASKI. The description is as above. As to conditions: Gynecologic cancer cell panel viability, ATPlite luminescence, 48 h; series mostly up to 57.5 µM. In a few lines: as §3
For assay [15], the system named is Es-2. The assay is described as above. As to conditions: Gynecologic cancer cell panel viability, ATPlite luminescence, 48 h; series mostly up to 57.5 µM. In outline: as §3
In assay [16] the test system is HeLa. The assay is described as above. As to conditions: Gynecologic cancer cell panel viability, ATPlite luminescence, 48 h; series mostly up to 57.5 µM. In a few lines:
as §3

Results filed as inconclusive are left out. Unmarked numbers belong to inactive results. Calls of active or inactive are those of the source. The call rests on the fitted dose curve; in most records, active means well fitted curve in the direction sought with a large enough effect; inconclusive means small, poorly fitted or top-dose-only effect, or another doubt; inactive means no such curve, though single readings can be large; an effect the other way counts as inactive or inconclusive. Starred links: 1 amine or outer side, 2 acyl side, 3 side chain; linkers in the order of their positions; H or OH if unused. Positions of bridges follow the written chain, without caps; N, C: chain ends. Non-standard residues stand in square brackets, D forms with d. Residues, ends and D or L forms follow the SMILES beside them. Chains are numbered I, II in the order given. Actinocin(9to1) = Cc1c2oc3c(C)ccc(C(=O)[*:1])c3nc-2c(C(=O)[*:2])c(N)c1=O; NMeV = CN[CH](C(=O)O)C(C)C; Sar = CNCC(=O)O
On the % scale 0 is the no-effect control and ±100 the full control effect.

Take `CC[C@H]1OC(=O)[C@H](C)[C@@H](O[C@H]2C[C@@](C)(OC)[C@@H](O)[C@H](C)O2)[C@H](C)[C@@H](O[C@@H]2O[C@H](C)C[C@H](N(C)C)[C@@H]2O)[C@](C)(OC)C[C@@H](C)C(=O)[C@H](C)[C@@H](O)[C@]1(C)O`: the max response in assay [1] was 4.09%; in assay [2], -15.9%; in assay [3], 3.25%; in assay [4], -5.56%. For the same compound, the compound was called inactive in [5] and in assay [10]. Moreover, the Potency result in [6], in assay [7], in assay [8], in [9], in assay [11] and in assay [12] was “inactive” each time.

Take `O=C(C=CC#Cc1cccc(NS(=O)(=O)c2ccccc2)c1)NO`: the Potency was 13200 nM (active) in assay [1]; 8330 nM (active) in [2]; 11800 nM (active) in assay [3]; 5260 nM (active) in [4]; 10500 nM (active) in [5]; 14800 nM (active) in [6]. The Potency was 18700 nM (active) in [7]; 3720 nM (active) in [8]; 1320 nM (active) in [9]; 16600 nM (active) in [11]; 1180 nM (active) in assay [12].

`Nc1ccn(C2CO[C@H](CO)O2)c(=O)n1` (stereo not given in full): the max response in assay [1] is -10.6%; in [2] it was -12.3%; in [3] it was 1.07%; in [4], 6.69%; in assay [5] it was -8.89%. Moreover, the Potency entry in assay [6], in assay [7], in assay [8], in [9], in [11] and in assay [12] was “inactive” throughout. The Potency result in assay [13], in assay [14], in [15] and in assay [16] was “inactive” in each case.

Regarding `N#CNC(=NCCCCCCOc1ccc(Cl)cc1)Nc1ccncc1`, the max response in assay [1] is -103%; in [2], -111%. In addition, the Potency in assay [3] is 20.9 nM (active); in assay [4] it was 3.7 nM (active); in assay [5], 296 nM (active); in [6], 37.2 nM (active); in assay [7], 14.8 nM (active); in assay [8], 1.2 nM (active). Also, the Potency is 5.9 nM (active) in [11] and 3.3 nM (active) in assay [12]. The Potency entry in assay [9] is “inactive”.

`NC(=O)Nc1cc(-c2ccc(CN3CCOCC3)cc2)sc1C(N)=O`: the Potency in assay [1] was 13200 nM (active); in assay [2], 5260 nM (active); in assay [3], 332 nM (active); in assay [4], 7430 nM (active); in assay [5] it was 662 nM (active). Besides, the Potency result in [6] is “inactive”.

`COc1cc(C(C)C)c(Oc2cnc(NC(CO)CO)nc2N)cc1I`: the max response was 3.93% in assay [1]; -7.36% in assay [2]; -12.7% in [3]; -2.87% in assay [4]; 1.73% in assay [5]. Further, the Potency result in [6], in assay [7], in assay [8], in assay [9], in assay [11] and in [12] was “inactive” each time.

Regarding `Cc1cn([C@@H]2O[C@H](CO)[C@@H](O)[C@H]2F)c(=O)[nH]c1=O`, the max response in [1] was -5.97%; in assay [2], -1.3%; in [3], -13.3%. The result in [4], in [5] and in assay [10] was inactive. For the same compound, the Potency result in assay [6], in assay [7], in [8], in assay [9], in [11] and in assay [12] was “inactive” each time. In addition, the Potency entry in assay [13], in assay [14], in assay [15] and in [16] was “inactive” each time.

Turning to `Cc1c2oc3c(C)ccc(C(=O)NC4C(=O)NC(C(C)C)C(=O)N5CCCC5C(=O)N(C)CC(=O)N(C)C(C(C)C)C(=O)OC4C)c3nc-2c(C(=O)NC2C(=O)NC(C(C)C)C(=O)N3CCCC3C(=O)N(C)CC(=O)N(C)C(C(C)C)C(=O)OC2C)c(N)c1=O` (stereo not given) (I: TVP[Sar][NMeV] / II: TVP[Sar][NMeV]; ester I:1-I:C, II:1-II:C; linker I:N-II:N via Actinocin(9to1); configuration not given here), the max response in assay [1] is -99.9%; in assay [2], -93.3%; in assay [3], -104%; in assay [5], -100%. In addition, the Potency in assay [4] was 0.0662 nM (active). For the same compound, the Potency result in [6], in [7], in assay [8], in assay [9], in [11] and in assay [12] was “inactive” each time.

With `O=c1[nH]c(=O)n([C@H]2C[C@@H](O)[C@@H](CO)O2)cc1C=CBr`, the max response in assay [1] was -10.9%; in assay [2], -1.26%; in assay [3] it was -10.4%. Further, the outcome in assay [4], in assay [5] and in assay [10] was inactive. Besides, the Potency result in [6], in [7], in [8], in assay [9], in assay [11] and in assay [12] was “inactive” throughout.

(Values after PubChem BioAssay (NCATS).)
